Pf apPOL block = Pf-apPOL inhibitors, biochemical, fluorescence; Plasmodium falciparum apicoplast DNA polymerase (apPOL); Recombinant Pf-apPOL, molecular beacon fluorescence, 1.5 h; inhibition, % at 10 µM; 210,000 tested, 0.25% active
mHTT CaM bind = mutant huntingtin-calmodulin interaction inhibitors – biochemical, AlphaScreen, primary screen | AlphaScreen His-mHTT/GST-CaM binding, luminescence | P42858 | inhibition, % at 15 µM | 190,000 tested, 3.6% active
Large screens that a line does not name were inactive. Many of the other results were omitted from the sample, so hits are more common in it than they were. Cut-off read from the data, not from the text of the source: active = inhibition above about 50%; inactive = the rest.

CC(=O)c1ccc(NC(=O)CN2CCC(c3nc(-c4ccc(F)cc4)no3)CC2)cc1	none
CCOC(=O)CNC(=O)N1CCN(Cc2nc3cccnc3n2-c2cccc(C)c2)CC1	none
CCOc1ccccc1NC(=O)CSc1nc(N)c(NC(=O)c2cccs2)c(=O)[nH]1	none
Cc1cccc(CN2C(=O)CCC2(C)C(=O)NCCCOC(C)C)c1 (stereo not drawn)	none
Oc1ccccc1-c1nc2ccccc2[nH]1	mHTT CaM bind 65
O=C(O)CCCNc1cc(N2CCOCC2)c2noc3c2c1C(=O)c1ccccc1-3	mHTT CaM bind 52.0
NS(=O)(=O)c1cc2c3c(c1)C1C=CCC1C(c1ccc([N+](=O)[O-])cc1)N3CC1CC=CC21 (stereo not drawn)	mHTT CaM bind 62.9
CCOc1ccccc1CN1CCc2nc(N3CCN(c4ncccn4)CC3)ncc2C1	mHTT CaM bind 100
Cc1ccc(C2CC(c3ccc4c(c3)OCO4)=NN2S(C)(=O)=O)o1 (stereo not drawn)	none
O=[N+]([O-])c1cccc2c1NC(c1ccc(Cl)cc1)C1CC=CC21 (stereo not drawn)	mHTT CaM bind 86.0
O=C(c1nccc2ccccc12)N1CC2CN(S(=O)(=O)c3ccc(F)cc3)CC(C1)O2	none
COc1ccc(OC)c(NS(=O)(=O)c2cc(Br)cc3c2N(C(C)=O)CC3)c1	none
Cc1ccc(NC(=O)Cc2nc(-c3ccccn3)n[nH]2)cc1C	mHTT CaM bind 95.7
Cc1noc(C)c1CN1CCN(C(=O)C2CC(=O)N(c3ccccc3)C2)CC1 (stereo not drawn)	none
O=C(CSc1nc(-c2ccccc2)cn1-c1ccccc1F)Nc1ccccc1	mHTT CaM bind 54
O=C(O)c1c(Br)sc(-c2ccccc2)c1-c1ccccc1	none
CN(CCO)CCCCOc1ccc2c(c1)C(=O)c1cc(OCCCCN(C)CCO)ccc1-2	mHTT CaM bind 60
CCS(=O)(=O)c1ncc(Cl)c(C(=O)Nc2ccc(Oc3ccccc3)cc2)n1	mHTT CaM bind 98.2
COc1cccc(-c2ccc(CN3C(C)C(=O)N(Cc4cn(Cc5ccco5)nn4)CCS3(=O)=O)cc2)c1OC (stereo not drawn)	none
CCOCCCNC(=O)C1CCN(c2cnn(Cc3ccccc3)c(=O)c2)CC1	none
Cc1ccc(S(=O)(=O)N=C2C=CC(=O)C=C2)cc1	none
O=c1ccc(S(=O)(=O)N2CCOCC2)cn1Cc1cccc(Cl)c1	none
O=C1C(=Cc2ccc(Br)cc2)Oc2c1ccc(O)c2CN1CCCC1	none
Cc1ccc(OCC(=O)c2ccc(C)cc2)cc1	none
O=C(C1CCN(c2nc3ccc(-c4ccsc4)nc3s2)CC1)N1CCCC1	none
CCCNC(=O)C1CCN(c2nc3ccc(CC)cc3s2)CC1	none
CCc1nc(C2CCCN(Cc3cccs3)C2)n[nH]1 (stereo not drawn)	none
O=[N+]([O-])c1cc2c(cc1CNc1ccc3c(c1)CCC3)OCO2	mHTT CaM bind 81
O=C(Nc1nccn(-c2ccc(F)cc2)c1=O)c1ccncc1	none
Cc1cccc(NC(=O)N2CCOc3ccccc32)c1	none
CC(C)(O)C#CC(O)c1ccccc1F (stereo not drawn)	none
CC1CCN(C(=O)C2=NN(Cc3ccc(F)cc3)c3ccccc3S2(=O)=O)CC1	none
CCN(Cc1ccccc1)S(=O)(=O)c1cc(C(=O)Nc2ccc(F)c(F)c2)ccc1F	Pf apPOL block 53
COc1cc(/C=C2/NC(=O)N(Cc3ccc(Cl)cc3)C2=O)cc(Br)c1O	none
CCc1ccc(C2CC(c3cccc(C)c3)n3ncnc3N2)cc1 (stereo not drawn)	none
CN(CCCNC(=O)C1CCN(c2ccc(N3CCCCC3)nn2)CC1)c1ccccc1	mHTT CaM bind 54.4
O=C(c1ccccc1)N1CCCC(c2ccnc(Nc3ccc(F)cc3)n2)C1 (stereo not drawn)	mHTT CaM bind 91.2
CC1=NN(c2nc(-c3ccccc3)cs2)C(=O)/C1=C/c1ccc(C)s1	none
Cc1ccc(NC(=O)CCS(=O)(=O)c2cccc3nsnc23)cc1Cl	none
CC12CCC3c4ccc(O)cc4CCC3C1CC(=Cc1ccccc1)C2O (stereo not drawn)	mHTT CaM bind 97
CC1CCCN(C(=O)c2ccc(Cl)cc2[N+](=O)[O-])C1 (stereo not drawn)	Pf apPOL block 80
O=C1OC(c2ccc(F)cc2)=N/C1=C/c1ccccc1[N+](=O)[O-]	none
O=C1C=CC(=NOC(=O)c2ccccc2Br)C=C1	mHTT CaM bind 89
Cc1sc2cc(C(=O)N3CCN(C)CC3)[nH]c2c1CN1CCOCC1	none
COc1cc(CNc2ccc(F)c(Cl)c2)cc([N+](=O)[O-])c1O	none
CN(C)c1cc(Nc2ccccc2)c2c3c(onc13)-c1ccccc1C2=O	mHTT CaM bind 96.0
CC(C)Cn1cc2c3c(cccc31)CN(C(=O)c1cnccn1)CC2	none
O=C1OC(/C=C/c2cccc([N+](=O)[O-])c2)=NC/1=C\c1ccccc1F	none
C=CCN(c1ccccc1)C(C(=O)Nc1ccc2c(c1)OCO2)c1ccccc1 (stereo not drawn)	none
CCCS(=O)(=O)N1CCC(n2c(-c3ccco3)nc3cccnc32)C1 (stereo not drawn)	none
Cc1cccc(NCC(O)Cn2c(C)c(C)c3ccccc32)c1 (stereo not drawn)	mHTT CaM bind 91
Cc1ccccc1CN1C(=O)C(=O)c2ccccc21	none
O=[N+]([O-])c1cc(C(F)(F)F)ccc1Oc1cccnc1	none
CCN1CCn2c3c(c4cc(Cl)ccc42)CCCC31 (stereo not drawn)	none
CC(=O)N1CCN(C(=O)c2c(C(C)C)nn(-c3ccc(C)cc3)c2C(C)C)CC1	none
Nc1c(S(=O)(=O)Cc2ccccc2)sc2nc3c(cc12)CCCC3	none
Cc1ccc(C)c(S(=O)(=O)N=C2C=CC(=O)C=C2)c1	mHTT CaM bind 51
COc1ccc(C=C2SC(=S)N(C(C(=O)O)C(C)C)C2=O)cc1 (stereo not drawn)	none
CC(=O)Nc1ccc(C)cc1Br	none
O=C(Cc1ccc(Cl)cc1)NCCOc1ccc(-c2cccs2)nn1	none
O=C(O)c1cccc(Nc2nc(-c3ccccc3)cs2)c1	none
Cc1ccc(C)c(Cc2c(C)nc(C)nc2N2CCN(C(=O)C3CCOC3)CC2)c1 (stereo not drawn)	none
Cc1ccc(CNC(=O)c2ccc3c(c2)nc2n3CCC(C)C2)cc1 (stereo not drawn)	none
O=C1C(=CC=Cc2ccccc2)Oc2c1ccc(O)c2CN1CCOCC1	mHTT CaM bind 62.2
O=C1c2ccc(-c3nc4cc(Cl)ccc4c(=O)o3)cc2C(=O)N1CC1CCCO1 (stereo not drawn)	none
NNc1nc(-c2ccccc2)c2cc(Br)ccc2n1	mHTT CaM bind 76.4
CN(C)c1ccc(NC(=O)c2cc3ccccc3o2)cc1	mHTT CaM bind 59.7
Cc1cc(N2C(=O)c3ccc(C(=O)N4CC=C(c5ccccc5)CC4)cc3C2=O)no1	mHTT CaM bind 51
N#CC1=C(N)SC(N)=C(C#N)C1c1ccc([N+](=O)[O-])s1	mHTT CaM bind 67 (no result: Pf apPOL block)
COc1ccc(N2CCN(Cc3nc4cc(Cl)c(Cl)cc4[nH]c3=O)CC2)cc1	mHTT CaM bind 52.9
Cc1ccc(NC2=CC(=NS(=O)(=O)c3cccs3)c3ccccc3C2=O)c(C)c1	mHTT CaM bind 90
O=C(Nc1ccc(Cl)cc1)C1CC(=O)N(CCc2c[nH]c3ccc(F)cc23)C1 (stereo not drawn)	none
N#CC1=C(N)C(C#N)(C#N)C(c2ccccc2)C2CCCC=C12 (stereo not drawn)	none

Bioassay records: PubChem BioAssay, University of Kansas High Throughput Screening Laboratory
